Several values for one entry are separate records, joined by “and”; a condition that tells them apart may be missing. Identical values can stand only once. Results filed as inconclusive are left out. Activity calls are given as the source filed them. Unless noted, the call rests on the fitted dose curve; in most records, active means well fitted curve in the direction sought with a large enough effect; inconclusive means small, poorly fitted or top-dose-only effect, or another doubt; inactive means no such curve, though single readings can be large; an effect the other way counts as inactive or inconclusive.
Assays:
[1] = qHTS for differential inhibitors of proliferation of Plasmodium falciparum line W2 (AID 1883); conditions: Potency: Plasmodium falciparum W2 proliferation inhibition;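 further: parasites grown with compound for 72 h before lysis and staining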; further: potency means the concentration at half of the fitted maximal effect;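 on activity change, negative = inhibition: 0% = vehicle wells and -100% = control inhibitor wells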
[2] = molecular target: RecQ-like DNA helicase BLM (Homo sapiens) (UniProt P54132); assay: qHTS Validation Assay for Inhibitors of Bloom's syndrome helicase (BLM) (AID 2364);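 further: plate controls were DMSO vehicle for no effect and enzyme-free control for full effect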
Summary of the method: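 50 nM BLM preincubated 15 min at room temperature with compound in pH 8.0 Tris buffer containing 2.5 ug/ml poly(dI-dC); started with 200 nM TAMRA/BHQ-2 forked duplex and 2 mM ATP (final). Unwinding read as TAMRA fluorescence increase, two reads 2 h apart.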

[3] = Quantitative high throughput screen for delayed death inhibitors of the malarial parasite plastid, 96 hour incubation (AID 488745); further: nearly all actives have a fitted effect of over 70% in size; further: potency means the concentration at half of the fitted maximal effect
Summary of the method: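 Growth of reporter-bearing P. falciparum in red cells is measured after 96 h with compound, covering two erythrocytic cycles. Luminescence from the integrated luciferase serves as the growth signal.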

[4] = molecular target: Voltage-gated inwardly rectifying potassium channel KCNH2 (Homo sapiens) (UniProt Q12809); assay: qHTS Assay for Small Molecule Inhibitors of the Human hERG Channel Activity (AID 588834);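 further: top concentration of the series differs between compounds; on the % scale 0 is the no-effect control and ±100 the full control effect; lower thallium flux fluorescence means stronger hERG block; nearly all actives have a fitted effect of over 50% in size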
Summary of the method: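 U2OS cells BacMam-transduced with hERG, 2000 cells/well, compound ~10 min at 37 °C before stimulation buffer. FluxOR thallium flux fluorescence read kinetically on FDSS; decrease indicates block; AC50 from Hill fits.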

[5] = qHTS for differential inhibitors of proliferation of Plasmodium falciparum line 7G8 (AID 1815);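 further: parasite growth measured after three days of incubation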; further: potency means the concentration at half of the fitted maximal effect;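 on activity change, negative = inhibition: plate controls were vehicle wells for no effect and reference inhibitor wells for full effect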
[6] = qHTS for differential inhibitors of proliferation of Plasmodium falciparum line GB4 (AID 1816); conditions: Potency: Plasmodium falciparum GB4 proliferation inhibition;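 further: parasite growth measured after 72 h incubation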; further: potency means the concentration at half of the fitted maximal effect;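 on activity change, negative = inhibition: 0% = vehicle DMSO and -100% = reference inhibitor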
[7] = qHTS for differential inhibitors of proliferation of Plasmodium falciparum line 3D7 (AID 1876); further: potency means the concentration at half of the fitted maximal effect;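 on activity, negative = inhibition: parasite growth measured after three days of culture; 0% = vehicle wells and -100% = reference inhibitor wells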
[8] = qHTS for differential inhibitors of proliferation of Plasmodium falciparum line D10 (AID 1877);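 further: parasites grown with compound for 72 h before DNA staining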; further: potency means the concentration at half of the fitted maximal effect;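 on activity change, negative = inhibition: plate controls were vehicle wells for no effect and reference inhibitor wells for full effect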
[9] = qHTS for differential inhibitors of proliferation of Plasmodium falciparum line HB3 (AID 1886); conditions: Potency: Plasmodium falciparum HB3 proliferation inhibition;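 further: parasites grown with compound for 72 h before SYBR Green readout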; further: potency means the concentration at half of the fitted maximal effect;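 on activity change, negative = inhibition: plate controls were vehicle for no effect and reference inhibitor for full effect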
[10] = molecular target: Thyrotropin receptor (Homo sapiens) (UniProt P16473); assay: qHTS Assay for Antagonists of the Thyroid Stimulating Hormone Receptor (AID 488980); further: 0% is about no effect
Summary of the method: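 TSHR-transfected HEK293 cells (2000/well) in HEPES-buffered HBSS with 70 uM RO 20-1724 were stimulated with 4 nM TSH (EC80, final) in the presence of compound. cAMP was measured by HTRF competition after lysis and 30 min at RT.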

[11] = molecular target: Thyrotropin-releasing hormone receptor (Homo sapiens) (UniProt P34981); assay: qHTS for Small Molecule Agonists and Allosteric Enhancers of Human TRH Receptor: Validation Screen for Agonists (AID 493127;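 active means calcium activation more than 3 SD above the typical response in the agonist read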;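 further: intracellular calcium rise by fluo-8 fluorescence before TRH EC20 addition; 0% is about no effect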); conditions: TRH receptor agonist cell assay; at 2 µM; hits give high values
Summary of the method: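 Gq-coupled calcium mobilization in TRHR cells after compound addition, monitored kinetically with fluo-8 dye on an FDSS reader.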

[12] = AP1 Signaling Pathway (AID 357; active means well fitted curve in either direction with a large enough effect, not every such curve was filed as active;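 further: ME-180 reporter cells stimulated with EGF at its EC50 level; on the % scale 0 is the no-effect control and ±100 the full control effect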); conditions: ME-180 AP-1-bla reporter, EGF-induced, beta-lactamase ratio, 5 h
Summary of the method: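 Read-out was the 460nm/530nm emission ratio (excitation 405nm) after CCF4 loading for 2.5 hours at room temperature. Cells carried an AP-1-driven beta-lactamase reporter, were stimulated with EC50 EGF plus compound for 5 hours, and AC50 values came from titrations.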

[13] = Stat Signaling Pathway (AID 446; active means well fitted curve in either direction with a large enough effect, not every such curve was filed as active;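 further: ME-180 cervical cancer cells given 40 pM IL-6 alongside compound; SIE-controlled beta-lactamase reporter measured as 460/530 nm FRET emission ratio; on the % scale 0 is the no-effect control and ±100 the full control effect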); conditions: ME-180 SIE beta-lactamase reporter, IL-6 stimulated, 5 h
Summary of the method: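 Screening format detects activators and inhibitors alike: ME-180 SIE-bla cells stimulated at 40 pM IL-6 for 5 hrs with compound, then dual-emission beta-lactamase read at 405 nm excitation.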

[14] = molecular target: Glucocorticoid receptor (Homo sapiens) (UniProt P04150); assay: GR-GFP Redistribution (AID 450;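 active means compounds whose dose series gives a full or clear partial fitted curve of increased nuclear translocation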; further: potency means the concentration at half of the fitted maximal effect); conditions: U2OS GR-GFP nuclear translocation, laser cytometry, 2 h
[15] = molecular target: Glucocorticoid receptor (Homo sapiens) (UniProt P04150); assay: GR-EFC Redistribution (AID 451; calls by dose curve; further: potency means the concentration at half of the fitted maximal effect); conditions: CHO-K1 GR-EFC translocation, beta-gal luminescence, 2 h
Summary of the method: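 CHO-K1 cells expressing nuclear EA and GR-ED fragments of b-gal; compounds titrated up to 46 uM final, 2 h at 37 C. GR nuclear translocation read as complemented b-gal luminescence after 1 h RT detection.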

[16] = qHTS Assay for Modulators of Human Peripheral Myelin Protein 22 (PMP22) Expression/Activity (AID 1967; active means well fitted curve in the direction sought with a large enough effect in the signal ratio; the % refers to the signal ratio;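 further: 0% = untreated cells and 100% end not stated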)
Summary of the method: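 Mouse MSC80 Schwann cells carrying Pmp22 promoter–green click beetle luciferase plus EF-alpha–red luciferase control, dosed 24 h at 37 °C. Dual-filter luminescence, overlap-corrected; %Activity from green/red ratio normalised to untreated cells, concentration-response curves fitted.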

[17] = molecular target: Ferritin light chain (Equus caballus) (UniProt P02791); assay: qHTS Validation Assay for Identification of Novel General Anesthetics (AID 2323); further: on the % scale 0 is the no-effect control and ±100 the full control effect
Summary of the method: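 Horse-spleen apoferritin (10 uM) in PBS with 50% saturated 1-aminoanthracene; compounds pin-transferred, 10 min at room temperature. Fluorescence read at 380/535 nm, normalized to free 1-AMA and 1-AMA/apoferritin values; four-parameter Hill fit.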

[18] = molecular target: ATP-dependent 6-phosphofructokinase (Trypanosoma brucei brucei) (UniProt O15648); assay: qHTS Assay to Find Inhibitors of T. brucei phosphofructokinase: hit validation (AID 492961);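 further: luminescence reports ADP formed as PFK phosphorylates fructose-6-phosphate with ATP; on the % scale 0 is the no-effect control and ±100 the full control effect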
Summary of the method: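 Compounds titrated; %activity normalized to 0x and 1x enzyme controls, curve-fitted. Readout: ADP-Glo luminescence after 45 min room-temperature reaction of 1.25 nM PFK, 0.1 mM ATP, 0.5 mM F6P, pH 8.0.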

[19] = molecular target: Ubiquitin carboxyl-terminal hydrolase 1 (Homo sapiens) (UniProt O94782); assay: Inhibitors of USP1/UAF1: Pilot qHTS (AID 504865);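 further: rhodamine fluorescence freed from ubiquitin-rhodamine substrate followed over time; top concentration of the series differs between compounds; on the % scale 0 is the no-effect control and ±100 the full control effect; nearly all actives have a fitted effect of over 35% in size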
Summary of the method: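 USP1/UAF1 complex at 1 nM preincubated 15 min at room temperature with compound, then Ub-Rho substrate added at 150 nM final. Fluorescence (480/540 nm) read kinetically in 50 mM HEPES pH 7.8, 0.5 mM EDTA, 1 mM TCEP, 0.1 mg/ml BSA, 0.01% Tween-20.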

[20] = qHTS profiling for inhibitors of Plasmodium falciparum proliferation (AID 504749);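 further: 0% = DMSO vehicle and full inhibition = artemisinin control; nearly all actives have a fitted effect of over 60% in size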; conditions: P. falciparum in erythrocytes, SYBR Green DNA, 72 h, at 28.7 µM (top of the series)
Summary of the method: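 Readout was DNA-dye fluorescence from lysed cultures, ex 485/em 535 nm. Parasitized red cells had grown 72 h with compound; data scaled between 0.29 uM artemisinin and DMSO wells and corrected using vehicle-only plates.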

[21] = at 7.69 µM (top of the series) unless noted

Thyrotropin receptor (Homo sapiens), sequence (P16473 whole entry, looked up): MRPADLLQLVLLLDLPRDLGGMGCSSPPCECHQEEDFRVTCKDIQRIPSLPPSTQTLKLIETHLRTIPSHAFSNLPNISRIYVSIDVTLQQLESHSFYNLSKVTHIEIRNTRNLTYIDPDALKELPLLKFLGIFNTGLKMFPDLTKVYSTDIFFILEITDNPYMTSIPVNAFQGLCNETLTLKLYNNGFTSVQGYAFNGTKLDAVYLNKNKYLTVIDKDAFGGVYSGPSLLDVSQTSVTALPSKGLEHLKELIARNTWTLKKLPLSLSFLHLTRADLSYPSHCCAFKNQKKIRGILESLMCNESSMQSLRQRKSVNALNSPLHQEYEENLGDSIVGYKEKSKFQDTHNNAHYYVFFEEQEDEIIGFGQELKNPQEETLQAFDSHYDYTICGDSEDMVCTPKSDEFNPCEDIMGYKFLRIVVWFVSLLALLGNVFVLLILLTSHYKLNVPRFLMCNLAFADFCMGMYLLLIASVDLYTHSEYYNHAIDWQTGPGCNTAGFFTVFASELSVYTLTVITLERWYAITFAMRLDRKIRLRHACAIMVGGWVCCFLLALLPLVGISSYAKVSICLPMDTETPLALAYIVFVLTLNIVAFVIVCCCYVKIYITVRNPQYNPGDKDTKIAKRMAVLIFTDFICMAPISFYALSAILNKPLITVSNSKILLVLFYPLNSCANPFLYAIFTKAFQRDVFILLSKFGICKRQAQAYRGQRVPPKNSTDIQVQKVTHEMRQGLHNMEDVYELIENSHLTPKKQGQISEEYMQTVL
Ferritin light chain (Equus caballus), sequence (P02791 2-175 limits assumed): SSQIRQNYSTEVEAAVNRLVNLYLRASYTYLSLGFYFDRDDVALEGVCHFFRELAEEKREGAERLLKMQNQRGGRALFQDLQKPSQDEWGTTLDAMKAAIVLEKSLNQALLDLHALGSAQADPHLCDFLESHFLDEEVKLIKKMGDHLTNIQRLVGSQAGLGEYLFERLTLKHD
RecQ-like DNA helicase BLM (Homo sapiens), sequence (P54132 whole entry, looked up): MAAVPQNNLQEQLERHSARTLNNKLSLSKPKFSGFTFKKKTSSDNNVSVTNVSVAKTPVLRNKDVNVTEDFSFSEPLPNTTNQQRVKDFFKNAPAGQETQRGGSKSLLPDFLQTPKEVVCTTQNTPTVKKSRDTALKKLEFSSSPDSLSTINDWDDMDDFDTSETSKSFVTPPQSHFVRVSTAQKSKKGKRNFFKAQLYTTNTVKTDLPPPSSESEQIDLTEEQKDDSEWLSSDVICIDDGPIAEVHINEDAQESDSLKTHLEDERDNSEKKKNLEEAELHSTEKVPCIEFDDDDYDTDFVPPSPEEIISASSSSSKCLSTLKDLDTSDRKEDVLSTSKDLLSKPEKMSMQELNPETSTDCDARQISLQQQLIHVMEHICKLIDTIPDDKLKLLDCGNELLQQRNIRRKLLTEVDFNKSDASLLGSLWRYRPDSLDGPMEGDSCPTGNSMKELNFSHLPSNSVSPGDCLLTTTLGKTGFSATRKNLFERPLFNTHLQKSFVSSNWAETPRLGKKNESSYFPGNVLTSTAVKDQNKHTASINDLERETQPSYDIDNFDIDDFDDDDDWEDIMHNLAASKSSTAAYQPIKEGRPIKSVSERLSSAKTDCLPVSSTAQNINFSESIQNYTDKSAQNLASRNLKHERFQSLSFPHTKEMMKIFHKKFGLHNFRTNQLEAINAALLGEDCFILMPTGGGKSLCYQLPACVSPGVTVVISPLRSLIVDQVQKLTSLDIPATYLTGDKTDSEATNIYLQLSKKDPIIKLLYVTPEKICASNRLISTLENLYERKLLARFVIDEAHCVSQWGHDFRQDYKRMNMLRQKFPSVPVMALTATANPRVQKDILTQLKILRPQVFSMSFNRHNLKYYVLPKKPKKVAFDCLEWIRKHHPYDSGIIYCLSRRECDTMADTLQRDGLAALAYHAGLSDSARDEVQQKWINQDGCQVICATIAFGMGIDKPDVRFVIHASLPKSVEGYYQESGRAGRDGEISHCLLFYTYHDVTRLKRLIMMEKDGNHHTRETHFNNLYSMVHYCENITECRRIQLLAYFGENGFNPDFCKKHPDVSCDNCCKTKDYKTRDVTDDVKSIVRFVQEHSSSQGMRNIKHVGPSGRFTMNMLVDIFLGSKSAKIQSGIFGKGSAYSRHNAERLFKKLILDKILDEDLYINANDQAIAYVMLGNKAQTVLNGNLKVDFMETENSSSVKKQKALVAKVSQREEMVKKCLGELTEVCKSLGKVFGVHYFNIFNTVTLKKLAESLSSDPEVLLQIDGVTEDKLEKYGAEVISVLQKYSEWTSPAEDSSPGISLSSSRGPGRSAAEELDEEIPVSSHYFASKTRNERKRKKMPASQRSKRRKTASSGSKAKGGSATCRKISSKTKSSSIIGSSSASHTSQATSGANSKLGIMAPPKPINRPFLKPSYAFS
Voltage-gated inwardly rectifying potassium channel KCNH2 (Homo sapiens), sequence (Q12809 whole entry, looked up): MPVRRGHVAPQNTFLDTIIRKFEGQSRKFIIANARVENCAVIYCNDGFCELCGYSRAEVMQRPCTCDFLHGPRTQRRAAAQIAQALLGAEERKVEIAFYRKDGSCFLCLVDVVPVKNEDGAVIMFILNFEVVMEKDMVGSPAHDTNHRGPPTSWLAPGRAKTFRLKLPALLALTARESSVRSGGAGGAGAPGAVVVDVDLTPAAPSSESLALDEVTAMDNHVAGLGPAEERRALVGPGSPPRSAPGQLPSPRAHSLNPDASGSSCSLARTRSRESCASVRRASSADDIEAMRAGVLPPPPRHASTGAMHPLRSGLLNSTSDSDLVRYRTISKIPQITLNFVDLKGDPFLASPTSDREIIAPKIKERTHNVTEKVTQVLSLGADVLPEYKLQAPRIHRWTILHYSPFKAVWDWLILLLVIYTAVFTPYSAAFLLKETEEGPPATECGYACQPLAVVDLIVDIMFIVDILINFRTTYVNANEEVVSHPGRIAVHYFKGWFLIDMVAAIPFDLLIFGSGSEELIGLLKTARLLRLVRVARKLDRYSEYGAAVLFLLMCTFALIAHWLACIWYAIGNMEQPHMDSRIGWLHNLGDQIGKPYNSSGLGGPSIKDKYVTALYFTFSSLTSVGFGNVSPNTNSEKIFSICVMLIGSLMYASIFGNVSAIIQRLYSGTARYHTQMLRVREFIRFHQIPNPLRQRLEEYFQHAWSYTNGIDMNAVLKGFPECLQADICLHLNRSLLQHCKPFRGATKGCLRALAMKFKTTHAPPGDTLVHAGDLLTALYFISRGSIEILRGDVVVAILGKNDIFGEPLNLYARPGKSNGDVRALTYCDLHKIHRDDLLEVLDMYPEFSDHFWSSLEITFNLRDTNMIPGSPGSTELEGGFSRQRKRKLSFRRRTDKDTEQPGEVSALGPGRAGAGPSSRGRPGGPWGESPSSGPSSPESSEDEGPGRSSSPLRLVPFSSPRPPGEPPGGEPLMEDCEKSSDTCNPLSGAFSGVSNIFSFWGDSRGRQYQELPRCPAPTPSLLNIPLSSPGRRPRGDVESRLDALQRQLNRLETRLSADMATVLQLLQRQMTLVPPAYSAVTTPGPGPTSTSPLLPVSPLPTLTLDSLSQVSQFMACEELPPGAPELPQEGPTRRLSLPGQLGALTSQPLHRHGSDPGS
Glucocorticoid receptor (Homo sapiens), sequence (P04150 whole entry, looked up, the tested form may be a part): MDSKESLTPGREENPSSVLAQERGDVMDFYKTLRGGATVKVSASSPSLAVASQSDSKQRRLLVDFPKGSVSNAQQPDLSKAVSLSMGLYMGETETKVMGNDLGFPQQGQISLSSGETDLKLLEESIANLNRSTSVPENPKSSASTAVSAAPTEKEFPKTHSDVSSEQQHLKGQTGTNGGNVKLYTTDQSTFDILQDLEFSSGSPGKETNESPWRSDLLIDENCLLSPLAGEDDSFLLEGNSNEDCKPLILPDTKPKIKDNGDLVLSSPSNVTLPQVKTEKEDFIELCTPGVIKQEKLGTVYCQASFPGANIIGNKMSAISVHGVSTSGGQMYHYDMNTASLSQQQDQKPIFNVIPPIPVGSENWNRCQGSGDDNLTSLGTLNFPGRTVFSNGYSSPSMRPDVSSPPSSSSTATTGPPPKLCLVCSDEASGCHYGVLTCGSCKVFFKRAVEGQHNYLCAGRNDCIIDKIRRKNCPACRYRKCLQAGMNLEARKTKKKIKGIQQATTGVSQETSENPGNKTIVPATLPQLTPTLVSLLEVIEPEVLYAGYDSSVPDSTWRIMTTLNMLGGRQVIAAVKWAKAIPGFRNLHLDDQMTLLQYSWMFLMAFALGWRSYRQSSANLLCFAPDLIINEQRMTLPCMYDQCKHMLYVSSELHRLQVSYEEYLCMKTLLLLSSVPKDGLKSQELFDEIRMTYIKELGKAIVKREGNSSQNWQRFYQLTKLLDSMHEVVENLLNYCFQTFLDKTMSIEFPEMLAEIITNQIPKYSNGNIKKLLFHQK
Thyrotropin-releasing hormone receptor (Homo sapiens), sequence (P34981 whole entry, looked up): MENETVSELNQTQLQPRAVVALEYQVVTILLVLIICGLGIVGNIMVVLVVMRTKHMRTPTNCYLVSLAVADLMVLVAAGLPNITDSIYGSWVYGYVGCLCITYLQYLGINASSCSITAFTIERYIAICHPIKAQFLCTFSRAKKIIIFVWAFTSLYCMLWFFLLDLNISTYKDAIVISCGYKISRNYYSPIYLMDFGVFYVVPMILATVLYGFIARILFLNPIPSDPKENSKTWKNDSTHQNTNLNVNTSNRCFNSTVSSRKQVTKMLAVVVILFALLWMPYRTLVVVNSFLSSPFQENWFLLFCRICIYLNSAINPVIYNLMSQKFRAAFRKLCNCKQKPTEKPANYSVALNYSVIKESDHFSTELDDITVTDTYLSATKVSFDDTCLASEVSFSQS

C[C@H]1CC2[C@@H]3CCC4=CC(=O)C=C[C@]4(C)[C@@]3(F)[C@@H](O)C[C@]2(C)[C@@]1(O)C(=O)CO (some centres not stated)
inactive: Potency [2] | Potency [3] | Potency [4]
active: Potency [1] 10 µM

CC(C)C1NC(=O)[C@H](CCCCN)NC(=O)[C@@H](Cc2c[nH]c3ccccc23)NC(=O)[C@H](Cc2ccc(O)cc2)NC(=O)[C@H](C)N(C)C(=O)[C@H](Cc2ccccc2)NC1=O (some centres not stated)
inactive: Potency [5] | Potency [6] | Potency [7] | Potency [8] | Potency [9] | Potency [2] | Potency [3] | outcome [10] | activation [11] -0.438% | Potency [4]

NCCC(=O)NCCc1cnc[nH]1
inactive: activity change, negative = inhibition ([12]; at 17.2 µM (top of the series)) -8.55% | activity change, negative = inhibition ([12]; at 38 µM (top of the series)) 7.43% | activity, negative = inhibition ([13]; at 17.2 µM (top of the series)) 9.79% | activity, negative = inhibition ([13]; at 38 µM (top of the series)) -27.3% | Potency [14] > 46 µM and > 20.6 µM | Potency [15] > 46 µM and > 20.6 µM | Potency [5] | Potency [6] | Potency [7] | Potency [8] | Potency [1] | Potency [9] | outcome [16] | outcome [17] | Potency [3] | outcome [10] | activation [11] 1% | Potency [4]

CN=C(N)NCCCC(N)C(=O)O (configuration not stated)
inactive: Potency [5] | Potency [6] | Potency [7] | Potency [8] | Potency [1] | Potency [9] | outcome [16] | outcome [17] | Potency [3] | outcome [10] | outcome [18] | activation [11] 0.812% | Potency [19] | activity, negative = inhibition ([20]; parasite line A) 12.3% | activity, negative = inhibition ([20]; parasite line B) 12.2%

C=C1/C(=C\C=C2/CCC[C@]3(C)[C@@H]([C@H](C)CCCC(C)(C)O)CC[C@@H]23)C[C@@H](O)C[C@@H]1O
inactive: outcome [18] | activity, negative = inhibition ([20]; parasite line A) -3.09% | activity, negative = inhibition ([20]; parasite line B) -9.52%

COc1c2c(nc3ccccc13)OC(C(C)(O)CO)C2 (configuration not stated)
inactive: Potency [5] | Potency [6] | Potency [7] | Potency [8] | Potency [1] | Potency [9] | outcome [16] | outcome [17] | Potency [3] | outcome [10] | activation [11] 0.812% | Potency [4]

N=C(N)SCCc1cccc(CCSC(=N)N)c1
inactive: activity change, negative = inhibition [12, 21] 7.41% [at 38 µM] | activity, negative = inhibition [13, 21] 0.643% [at 38 µM] | Potency [14] > 46 µM | Potency [15] > 46 µM | outcome [16] | outcome [17] | Potency [2] | outcome [10] | activation [11] 0.562%
active: Potency [5] 6.31 µM | Potency [6] 2.24 µM | Potency [7] 3.16 µM | Potency [8] 10 µM | Potency [1] 1 µM | Potency [9] 8.91 µM | Potency [3] 13.1 µM

OC[C@H]1O[C@@H](n2cnc3c(NCCc4ccccc4)ncnc32)[C@H](O)[C@H]1O
inactive: Potency [5] | Potency [6] | Potency [7] | Potency [8] | Potency [9] | outcome [16] | outcome [17] | Potency [2] | Potency [3] | outcome [10] | activation [11] -0.5% | Potency [4]

CC(=O)O[C@H]1C[C@@H]2CCC3C(CC[C@@]4(C)[C@H]3C[C@H]([N+]3(C)CCCCC3)[C@@H]4OC(C)=O)[C@@]2(C)C[C@@H]1[N+]1(C)CCCCC1 (some centres not stated)
inactive: Potency [5] | Potency [6] | Potency [9] | outcome [16] | outcome [17] | Potency [2] | outcome [10] | activation [11] 0.25% | Potency [4]

NCCNC(=O)c1ccc(Cl)cc1
inactive: activity change, negative = inhibition [12, 21] -4.17% [at 38 µM] | activity, negative = inhibition [13, 21] -2.11% [at 38 µM] | Potency [14] > 46 µM | Potency [15] > 46 µM | Potency [5] | Potency [6] | Potency [7] | Potency [8] | Potency [1] | Potency [9] | outcome [17] | Potency [3] | outcome [10] | activation [11] 0.625% | Potency [4]

CN1C2CCC1CC(NC(=O)c1nn(C)c3ccccc13)C2 (configuration not stated)
inactive: Potency [6] | Potency [7] | Potency [8] | Potency [9] | outcome [16] | Potency [2] | outcome [10] | activation [11] 0.75% | Potency [4]

CNC(=O)[C@H]1O[C@@H](n2cnc3c(NCc4ccc(N)cc4)ncnc32)[C@H](O)[C@H]1O
inactive: Potency [6] | Potency [7] | Potency [8] | Potency [9] | outcome [17] | Potency [3] | outcome [10] | activation [11] -0.312% | Potency [4]

Source: PubChem BioAssay (NCATS)
